Assay results as given in PubChem BioAssay.
Where “and” joins values, the source holds several entries; their conditions need not be identical. Equal values may be shown once. Results filed as inconclusive are left out. Calls of active or inactive are those of the source.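 The calls were made as follows, unless noted: active = normalized viability below 100% at a tested concentration; inactive = the rest.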

Tests used:
[1] = stimulators of nuclear beta-catenin in C2C12, primary screen, imaging, WNT3A-conditioned medium, mouse C2C12, NPC library (AID 1117326; in the data active = nuclear beta-catenin stimulation mostly above about 4.2%, no sharp cut-off; inactive = mostly below about 10%); details: stronger effect = higher value
[2] = stimulators of insulin release from INS-1E, primary screen, cell-based, 5 mM glucose, NPC library (AID 1117329;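 active = compound raises insulin release from rat beta cells at 5 mM glucose, no numeric limit stated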); details: rat INS-1E insulin secretion, at 10 µM, stronger effect = higher value
[3] = growth inhibition of GSK3B-pretreated HCT116 cells – cell-based, CellTiter-Glo, 0.2 to 20 µM (AID 1117336;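 active = compounds lowering colon cancer cell viability after pretreatment blocking the GSK3B kinase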); details: HCT116 viability after GSK3B inhibitor, at 20 µM, stronger effect = higher value
[4] = inhibition of endothelial tube formation, primary screen, imaging, VEGF stimulated, CD31 staining, tube area, NPC library (AID 1117340;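 active = compound that reduces growth-factor-driven endothelial tube area in a mixed cell culture, no cutoff stated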); details: VEGF-stimulated ADSC/ECFC co-culture, at 10 µM, stronger effect = higher value
[5] = glucagon-like peptide 1 release enhancers, primary assay, NCI-H716 cell line, NPC library (AID 1117341;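 active = compound raises GLP1 secretion from the human gut endocrine cells, with no numeric limit stated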); details: NCI-H716 cells, at 10 µM, stronger effect = higher value
[6] = HCT116 colon cancer cell growth inhibition, primary screen, CellTiter-Glo luminescence, NPC library (AID 1117342;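 active = compounds that lower survival of HCT116 colon cancer cells in the luminescence readout, no numeric limit stated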); details: at 20 µM (top of the series)
[7] = CellTiter-Glo luminescent readout of SW480 viability loss, NPC library primary (AID 1117343;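 active = compounds that lower viability of the colon cancer cells in the luminescence readout, with no numeric limit stated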); details: CellTiter-Glo luminescence; at 20 µM (top of the series) unless noted
[8] = decreased DLD-1 cellular survival, CellTiter-Glo luminescent readout, NPC compound collection, primary HTS (AID 1117346;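 active = compounds that lower survival of DLD-1 colon cancer cells in the luminescence readout, no cutoff given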); details: DLD-1 viability, CellTiter-Glo luminescence; at 20 µM (top of the series)
[9] = growth inhibition of DIPG glioma cells, dose response, cell-based, JHH-DIPG-1, MIPE4.0, CellTiter-Glo, qHTS (AID 1347062; cut-off not given, nearly all actives have AC50 up to about 27 µM;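 as to AC50: cells exposed to compound for two days before readout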); details: JHH-DIPG-1 viability, CellTiter-Glo ATP luminescence
[10] = growth inhibition of DIPG glioma cells, dose response, cell-based, SU-DIPG-IV, MIPE4.0, CellTiter-Glo, qHTS (AID 1347063; cut-off not given, nearly all actives have AC50 up to about 30 µM;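 also: compound exposure lasted 48 hours before the viability readout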); details: SU-DIPG-IV viability, CellTiter-Glo ATP luminescence
[11] = SU-DIPG-VI glioma cell viability, MIPE4.0 library, CellTiter-Glo luminescence, qHTS (AID 1347066; cut-off not given, nearly all actives have AC50 up to about 30 µM;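 also: cells exposed to compound for 48 hours before readout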); details: CellTiter-Glo ATP luminescence
[12] = SU-DIPG-XXV glioma cell viability, MIPE5.0 library, qHTS (AID 1347068; cut-off not given, nearly all actives have IC50 up to about 30 µM)
[13] = sensitizers of A549 cells to miR-34 induction, primary screen, imaging, A549 dox-inducible miR-34, nuclei and caspase counts (AID 1347080;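 active = compounds whose cell count with miR-34 switched on is under 0.7 times the count with it off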); details: A549 miR-34 inducible, Hoechst nuclei count, 48 h
[14] = survival rescue of mitochondrial mutant cells in low glucose, primary screen, MELAS cybrids, Rieske KO mouse fibroblasts, CellTiter-Glo (AID 1508586;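 active = mean z-score across replicates of 1.96 or higher in either the MELAS or the Rieske mutant cell line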;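 also: z relative to plate mean and SD of compound and empty wells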)
[15] = viability loss in pontine glioma line – cell-based, SU-DIPG-XXV, MIPE5.0, CellTiter-Glo, qHTS, dose response (AID 1347065; cut-off not given, nearly all actives have AC50 up to about 26 µM;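 also: cells exposed to compound for 48 hours before ATP readout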); details: CellTiter-Glo ATP luminescence
[16] = JHH-DIPG-1 glioma cell viability, MIPE5.0 library, CellTiter-Glo luminescence, qHTS (AID 1347067; cut-off not given, nearly all actives have AC50 up to about 26 µM;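 also: cells exposed to compound for 48 hours before readout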); details: JHH-DIPG-1 glioma viability, CellTiter-Glo ATP luminescence
[17] = ovarian cancer cell viability with rucaparib, profiling panel, oncology-focused library, rucaparib conditional (AID 1508598); details: patient-derived ovarian cancer cells, CellTiter-Glo viability, 144 h, stronger effect = lower value
[18] = stronger effect = lower value, cell number ratio, induced over uninduced
[19] = measured here: relative caspase fold change +Dox/-Dox
[20] = measured here: total cells with miR-34 induction, stronger effect = lower value
[21] = measured here: total cells without miR-34 induction
[22] = MELAS cybrid survival, CellTiter-Glo 48 h, stronger effect = higher value
[23] = Rieske KO mouse fibroblast survival, CellTiter-Glo 72 h

Cc1cc(=O)c2c(O)c3c(O)cc(=O)c4c3c3c(cc(O)c1c23)C(C)(C)C=4O
active: nuclear beta-catenin stimulation ([1]; at 10 µM) 46.6% | viability decrease [3] 117% | tube area decrease [4] 54.9% | inhibition of viability [6] 124% | viability decrease (inhibition) [7] 158% | viability decrease (inhibition) [8] 101% | AC50 [9] 743 nM | AC50 [10] 469 nM | AC50 [11] 105 nM
inactive: insulin secretion stimulation [2] 0.4% | GLP1 secretion stimulation [5] 8%
68.1%: nuclear beta-catenin stimulation ([1]; stimulation, at 2 µM)

CCOC(=O)c1c(C)n(C)c2ccc(O)cc12
7760: cell count [13, 20]
2.1%: nuclear beta-catenin stimulation ([1]; stimulation, at 2 µM)
0.616: z-score [14, 23]
8760: cell count [13, 21]
0.841: fold change [13, 19]
inactive: nuclear beta-catenin stimulation ([1]; at 10 µM) 0.7% | insulin secretion stimulation [2] 0.5% | viability decrease [3] -5.75% | tube area decrease [4] -15.4% | GLP1 secretion stimulation [5] 3.6% | inhibition of viability [6] 0% | viability decrease (inhibition) [7] 7% | viability decrease (inhibition) [8] -0.8% | outcome [9] | outcome [10] | outcome [11] | outcome [12] | fold change [13, 18] 0.886 | z-score [14, 22] -0.277

O=C(Nc1ccc(S(=O)(=O)N2CCOCC2)cc1)c1cc(Cl)ccc1NS(=O)(=O)c1ccc(Cl)s1
active: viability decrease [3] 118% | tube area decrease [4] 100% | GLP1 secretion stimulation [5] 39.8% | inhibition of viability [6] 124% | viability decrease (inhibition) [7] 158% | viability decrease (inhibition) [8] 101%
-0.5%: nuclear beta-catenin stimulation ([1]; stimulation, at 2 µM)
inactive: nuclear beta-catenin stimulation ([1]; at 10 µM) 0.9% | insulin secretion stimulation [2] 3.7% | outcome [15] | outcome [16] | outcome [12]

Cc1ccc(Nc2nccc(N(C)c3ccc4c(C)n(C)nc4c3)n2)cc1S(N)(=O)=O
5260 and 7730: cell count [13, 21]
active: tube area decrease [4] 97.1% | viability decrease (inhibition) [7] 69.3% | AC50 [15] 5900 nM | AC50 [16] 18600 nM | viability ([17]; at 0.000305 µM, OCI-C5x cells, with rucaparib 10 µM, 100% = cells with rucaparib alone) 96.4% | viability ([17]; at 0.000305 µM, OCI-C5x cells, without rucaparib) 95.3% | viability ([17]; at 0.000305 µM, OCI-P5x cells, with rucaparib 20 µM, 100% = cells with rucaparib alone) 99% | viability ([17]; at 0.00122 µM, OCI-P5x cells, without rucaparib) 99.5% | viability ([17]; at 0.00488 µM, OCI-C5x cells, without rucaparib) 98.4% | viability ([17]; at 0.00488 µM, OCI-P5x cells, without rucaparib) 99.3% | viability ([17]; at 0.0195 µM, OCI-C5x cells, with rucaparib 10 µM, 100% = cells with rucaparib alone) 98.1% | viability ([17]; at 0.0195 µM, OCI-P5x cells, with rucaparib 20 µM, 100% = cells with rucaparib alone) 97.8% | viability ([17]; at 0.0195 µM, OCI-P5x cells, without rucaparib) 98.3% | viability ([17]; at 0.0781 µM, OCI-P5x cells, with rucaparib 20 µM, 100% = cells with rucaparib alone) 97.9% | viability ([17]; at 0.0781 µM, OCI-P5x cells, without rucaparib) 95.6% | viability ([17]; at 0.313 µM, OCI-C5x cells, without rucaparib) 95.9% | viability ([17]; at 0.313 µM, OCI-P5x cells, without rucaparib) 90.2% | viability ([17]; at 1.25 µM, OCI-C5x cells, without rucaparib) 96.9% | viability ([17]; at 1.25 µM, OCI-P5x cells, with rucaparib 20 µM, 100% = cells with rucaparib alone) 87.9% | viability ([17]; at 1.25 µM, OCI-P5x cells, without rucaparib) 91.3% | viability ([17]; at 5 µM, OCI-P5x cells, with rucaparib 20 µM, 100% = cells with rucaparib alone) 86% | viability ([17]; at 5 µM, OCI-P5x cells, without rucaparib) 86%
1.31 and 0.946: fold change [13, 19]
inactive: nuclear beta-catenin stimulation ([1]; at 10 µM) 5.9% | insulin secretion stimulation [2] 4.9% | viability decrease [3] 20.9% | GLP1 secretion stimulation [5] -3.5% | inhibition of viability [6] 48.8% | viability decrease (inhibition) [8] 14.5% | outcome [9] | outcome [11] | fold change [13, 18] 0.9 and 0.786 | z-score [14, 22] -0.327 and -0.404 | viability ([17]; at 0.000305 µM, OCI-P5x cells, without rucaparib) 100% | viability ([17]; at 0.00122 µM, OCI-C5x cells, with rucaparib 10 µM, 100% = cells with rucaparib alone) 104% | viability ([17]; at 0.00122 µM, OCI-C5x cells, without rucaparib) 106% | viability ([17]; at 0.00122 µM, OCI-P5x cells, with rucaparib 20 µM, 100% = cells with rucaparib alone) 105% | viability ([17]; at 0.00488 µM, OCI-C5x cells, with rucaparib 10 µM, 100% = cells with rucaparib alone) 104% | viability ([17]; at 0.00488 µM, OCI-P5x cells, with rucaparib 20 µM, 100% = cells with rucaparib alone) 100% | viability ([17]; at 0.0195 µM, OCI-C5x cells, without rucaparib) 100% | viability ([17]; at 0.0781 µM, OCI-C5x cells, with rucaparib 10 µM, 100% = cells with rucaparib alone) 103% | viability ([17]; at 0.0781 µM, OCI-C5x cells, without rucaparib) 102% | viability ([17]; at 0.313 µM, OCI-C5x cells, with rucaparib 10 µM, 100% = cells with rucaparib alone) 109% | viability ([17]; at 0.313 µM, OCI-P5x cells, with rucaparib 20 µM, 100% = cells with rucaparib alone) 100% | viability ([17]; at 1.25 µM, OCI-C5x cells, with rucaparib 10 µM, 100% = cells with rucaparib alone) 108% | viability ([17]; at 5 µM, OCI-C5x cells, with rucaparib 10 µM, 100% = cells with rucaparib alone) 112% | viability ([17]; at 5 µM, OCI-C5x cells, without rucaparib) 115%
-0.2 and 1.1: z-score [14, 23]
4740 and 6080: cell count [13, 20]
1%: nuclear beta-catenin stimulation ([1]; stimulation, at 2 µM)
